Values joined by “and” are separate entries in the source; they are usually repeats but may differ in a detail not shown here. Identical values can stand only once. Active and inactive are the calls of the source.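 Rule for the calls, unless noted: active = compounds whose cell count with miR-34 switched on is under 0.7 times the count with it off; inactive = the rest.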
Tests used:
[1] = circadian clock period modulators, cell-based, LOPAC library, luminescence reporter (AID 2774; call rule not given here;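 note: values are relative to mean of DMSO wells on each plate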); details: circadian reporter cells, at 7 µM, actives lie on both sides
[2] = test system: Hepatitis C virus NS3 helicase; assay: HCV NS3 helicase inhibitors, primary screen, biochemical, fluorescence polarization, LOPAC1280 library (AID 687035; in the data active = inhibition above about 37%); details: Purified HCV NS3 helicase, Cy5-dT15 ssDNA binding fluorescence polarization; stronger effect = higher value; concentration not given here
[3] = Cy5 fluorescence quenching or enhancement artefacts, artefact control for HCV NS3 helicase inhibitor project, biochemical, LOPAC1280 (AID 687037; call rule not given here); details: Cy5-DNA-NS3h complex fluorescence interference counterscreen
[4] = differential killing of epithelial or mesenchymal cells, primary screen, imaging, PC-3E GFP, TEM4-18 mCherry, co-culture (AID 1345086;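 active = compounds killing one labelled cell type while sparing the other, by normalised counts and ratio limits, not self-fluorescent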;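 for all read-outs here: cells exposed to compound for 72 h before imaging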;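 for red/green cell ratio (normalised): normalised mesenchymal count divided by normalised epithelial count so high means epithelial killing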); details: imaging cell counts, at 1 µM; for red/green cell ratio (normalised): actives lie on both sides, counts scaled to control wells, 1 = unselective
[5] = sensitizers of A549 cells to miR-34 induction, primary screen, imaging, A549 dox-inducible miR-34, nuclei and caspase counts (AID 1347080); details: A549 miR-34 inducible, Hoechst nuclei count, 48 h
[6] = phospholipid biosynthesis inhibitors in animal cells, primary screen, cell-based, LOPAC library, screen 4 (AID 1347384; call rule not given here); details: phospholipid biosynthesis inhibition screen, at 10 µM
[7] = biological target: Mitogen-activated protein kinase 7 (Homo sapiens) (UniProt Q13164); assay: ERK5 transactivation activators in reporter cells, primary screen, cell-based, HTS (AID 1508626;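 active = luciferase signal above three times the same-plate solvent-only control wells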;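 note: luciferase driven by Gal4-ERK5 fusion binding five Gal4 sites before minimal TATA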); details: HeLa Gal4-ERK5 transactivation, 18 h, at 5 µM, stronger effect = higher value
[8] = viability rescue of complex I mutant cybrids, primary screen, cell-based, galactose medium, ATP luminescence (AID 1645843;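 active = z-score of at least 1.8 in each of two replicates, scored against plate mean and spread of sample wells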;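 note: positive z means more ATP and so rescue of galactose-driven cybrid death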); details: complex I mutant cybrid cells, 72 h, stronger effect = higher value
[9] = survival rescue of mitochondrial mutant cells in low glucose, primary screen, MELAS cybrids, Rieske KO mouse fibroblasts, CellTiter-Glo (AID 1508586;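 active = mean z-score across replicates of 1.96 or higher in either the MELAS or the Rieske mutant cell line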;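 note: z relative to plate mean and SD of compound and empty wells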)
[10] = liver-stage malaria parasite growth inhibition, primary screen, cell-based, HepG2, luciferase luminescence, HepG2 viability (AID 624349; in the data active = parasite load remaining mostly below about 12%, no sharp cut-off; inactive = mostly above about 10%;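 note: 100% = mean of DMSO negative control wells on the same plate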); details: P. berghei liver stage in HepG2, luciferase luminescence, concentration not given here; parasite load remaining: stronger effect = lower value; viability: measured here: HepG2 viability without parasites
[11] = biological target: NAD(+) hydrolase SARM1 (Homo sapiens) (UniProt Q6SZW1); assay: SARM1 TIR NADase inhibitors, cell lysate, NAD-Glo luminescence (AID 1508614;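 active = compound whose remaining NAD level is above about 45 nM, limit read from the data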;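 note: higher remaining NAD means stronger inhibition of SARM1 NADase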); details: SAM-TIR HEK293T lysate NADase, at 1 µM, stronger effect = higher value
[12] = hESC survival regulators, cell-based (AID 493140; call rule not given here;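 note: cells exposed to compounds for four days before counting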); details: human embryonic stem cell survival screen; stronger effect = higher value
[13] = measured here: epithelial PC-3E GFP cell survival
[14] = measured here: mesenchymal TEM4-18 mCherry cell survival
[15] = stronger effect = lower value, cell number ratio, induced over uninduced
[16] = measured here: relative caspase fold change +Dox/-Dox
[17] = measured here: total cells with miR-34 induction, stronger effect = lower value
[18] = measured here: total cells without miR-34 induction
[19] = MELAS cybrid survival, CellTiter-Glo 48 h, stronger effect = higher value
[20] = Rieske KO mouse fibroblast survival, CellTiter-Glo 72 h

NAD(+) hydrolase SARM1 (Homo sapiens), sequence (Q6SZW1 whole entry, looked up): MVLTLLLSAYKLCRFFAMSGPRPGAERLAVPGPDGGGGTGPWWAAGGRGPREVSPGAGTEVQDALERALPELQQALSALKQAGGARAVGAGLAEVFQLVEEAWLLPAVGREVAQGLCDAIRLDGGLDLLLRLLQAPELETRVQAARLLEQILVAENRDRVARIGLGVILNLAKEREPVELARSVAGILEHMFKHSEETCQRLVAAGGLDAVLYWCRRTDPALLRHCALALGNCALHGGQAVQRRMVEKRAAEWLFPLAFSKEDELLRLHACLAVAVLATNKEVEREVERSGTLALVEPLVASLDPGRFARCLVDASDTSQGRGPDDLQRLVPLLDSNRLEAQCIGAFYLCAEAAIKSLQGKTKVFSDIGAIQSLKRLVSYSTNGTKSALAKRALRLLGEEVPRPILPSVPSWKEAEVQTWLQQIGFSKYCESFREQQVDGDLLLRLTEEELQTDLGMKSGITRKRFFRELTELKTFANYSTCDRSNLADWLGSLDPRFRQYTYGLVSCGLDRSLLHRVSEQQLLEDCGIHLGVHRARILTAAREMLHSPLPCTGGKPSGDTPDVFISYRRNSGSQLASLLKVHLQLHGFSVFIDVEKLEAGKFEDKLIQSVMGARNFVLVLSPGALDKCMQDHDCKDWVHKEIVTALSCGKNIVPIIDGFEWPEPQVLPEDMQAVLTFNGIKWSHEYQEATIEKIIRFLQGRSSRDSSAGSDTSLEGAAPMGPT
Mitogen-activated protein kinase 7 (Homo sapiens), sequence (Q13164 whole entry, looked up, the tested form may be a part): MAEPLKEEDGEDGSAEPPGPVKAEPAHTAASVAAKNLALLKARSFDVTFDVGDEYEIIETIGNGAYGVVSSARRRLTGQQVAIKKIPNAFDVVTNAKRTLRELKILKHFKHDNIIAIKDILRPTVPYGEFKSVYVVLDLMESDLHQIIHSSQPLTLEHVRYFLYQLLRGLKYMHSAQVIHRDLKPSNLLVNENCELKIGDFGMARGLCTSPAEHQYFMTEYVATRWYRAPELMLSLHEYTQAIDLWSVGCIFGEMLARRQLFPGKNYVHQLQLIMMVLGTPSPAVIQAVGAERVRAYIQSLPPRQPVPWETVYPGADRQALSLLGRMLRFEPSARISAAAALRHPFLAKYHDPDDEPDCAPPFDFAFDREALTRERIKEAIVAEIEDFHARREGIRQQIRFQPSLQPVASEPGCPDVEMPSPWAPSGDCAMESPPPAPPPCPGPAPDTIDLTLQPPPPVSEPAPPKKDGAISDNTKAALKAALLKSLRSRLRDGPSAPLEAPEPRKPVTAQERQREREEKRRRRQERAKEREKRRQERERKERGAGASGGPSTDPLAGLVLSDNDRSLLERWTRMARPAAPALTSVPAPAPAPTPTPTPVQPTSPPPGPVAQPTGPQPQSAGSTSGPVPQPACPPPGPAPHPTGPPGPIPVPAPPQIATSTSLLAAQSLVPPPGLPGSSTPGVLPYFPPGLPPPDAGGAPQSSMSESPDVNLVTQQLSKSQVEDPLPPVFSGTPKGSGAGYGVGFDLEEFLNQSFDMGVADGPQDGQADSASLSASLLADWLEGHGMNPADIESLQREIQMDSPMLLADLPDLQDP

O=C(O)C1=CC(=C(c2ccc(O)c(C(=O)O)c2)c2ccc(O)c(C(=O)O)c2)C=CC1=O
period change [1]: -0.145 h (inactive)
inhibition [2]: 96% (active)
fluorescence ratio (interference) [3]: 1 (inactive)
red/green cell ratio (normalised) [4]: 1.1 (inactive)
normalised cell number [4, 13]: 1.19
normalised cell number [4, 14]: 1.31
fold change [5, 15]: 1.06 (inactive)
fold change [5, 16]: 1.49
cell count [5, 17]: 8760
cell count [5, 18]: 8290
outcome [6]: inactive
luciferase signal [7]: 12 AU (inactive)
z-score [8]: 5.43 (active)

CC(=O)[C@@]12O[C@](C)(c3ccccc3)O[C@@H]1CC1C3CCC4=CC(=O)CC[C@]4(C)C3CC[C@@]12C (stereo not given in full)
red/green cell ratio (normalised) [4]: 1.21 (inactive)
normalised cell number [4, 13]: 1.05
normalised cell number [4, 14]: 1.26
fold change [5, 15]: 0.858 (inactive)
fold change [5, 16]: 1.15
cell count [5, 17]: 5100
cell count [5, 18]: 5940

CCNC1CN(CCCOC)S(=O)(=O)c2sc(S(N)(=O)=O)cc21 (stereo not given)
red/green cell ratio (normalised) [4]: 0.72 (inactive)
normalised cell number [4, 13]: 1.22
normalised cell number [4, 14]: 0.87
fold change [5, 15]: 0.853 (inactive)
fold change [5, 16]: 0.647
cell count [5, 17]: 8320
cell count [5, 18]: 9750
z-score [9, 19]: -0.247 (inactive)
z-score [9, 20]: -0.152

O=C(O)[C@H]1/C(=C/CO)O[C@@H]2CC(=O)N21
parasite load remaining [10]: 50.6% (inactive)
viability [10]: 103%
red/green cell ratio (normalised) [4]: 1.31 (inactive)
normalised cell number [4, 13]: 0.86
normalised cell number [4, 14]: 1.13
fold change [5, 15]: 0.901 (inactive)
fold change [5, 16]: 3.53
cell count [5, 17]: 11900
cell count [5, 18]: 13200
z-score [9, 19]: -0.304 (inactive)
z-score [9, 20]: -1.19
remaining NAD [11]: 10 nM (inactive)
luciferase signal [7]: 76 AU (inactive)

CN1C2CCC1CC(OC(=O)c1c[nH]c3ccccc13)C2 (stereo not given)
period change [1]: 0.005 h (inactive)
inhibition [2]: 0% (inactive)
fluorescence ratio (interference) [3]: 1 (inactive)
red/green cell ratio (normalised) [4]: 1.09 (inactive)
normalised cell number [4, 13]: 0.93
normalised cell number [4, 14]: 1.02
fold change [5, 15]: 0.997 (inactive) and 0.976 (inactive) and 0.922 (inactive)
fold change [5, 16]: 1.28 and 0.664 and 2.09
cell count [5, 17]: 10100 and 8850 and 6980
cell count [5, 18]: 10100 and 9070 and 7570
outcome [6]: inactive
z-score [8]: -0.34 (inactive) and 0.77 (inactive)

NCCCNCCCCNCCCN
period change [1]: -0.16 h (inactive)
inhibition [2]: -1% (inactive)
fluorescence ratio (interference) [3]: 1 (inactive)
red/green cell ratio (normalised) [4]: 1.05 (inactive)
normalised cell number [4, 13]: 0.96
normalised cell number [4, 14]: 1
fold change [5, 15]: 0.928 (inactive)
fold change [5, 16]: 0.993
cell count [5, 17]: 10300
cell count [5, 18]: 11100
outcome [6]: inactive
z-score [8]: -0.2 (inactive)

COc1cccc2c1C(=O)c1c(O)c3c(c(O)c1C2=O)C[C@@](O)(C(=O)CO)C[C@@H]3OC1C[C@H](N)[C@H](O)[C@H](C)O1 (stereo not given in full)
parasite load remaining [10]: 18.8% (inactive)
viability [10]: 53.1%
red/green cell ratio (normalised) [4]: 2.27 (inactive)
normalised cell number [4, 13]: 0.17
normalised cell number [4, 14]: 0.39
fold change [5, 15]: 0.907 (inactive)
fold change [5, 16]: 1.04
cell count [5, 17]: 1130
cell count [5, 18]: 1250

COc1nc(N)nc2c1ncn2C1O[C@H](CO)[C@@H](O)[C@@H]1O (stereo not given in full)
red/green cell ratio (normalised) [4]: 0.99 (inactive)
normalised cell number [4, 13]: 0.92
normalised cell number [4, 14]: 0.91
fold change [5, 15]: 0.89 (inactive)
fold change [5, 16]: 0.801
cell count [5, 17]: 7770
cell count [5, 18]: 8740

N=C(N)SCCN
period change [1]: -0.04 h (inactive)
inhibition [2]: -3% (inactive)
fluorescence ratio (interference) [3]: 1 (inactive)
red/green cell ratio (normalised) [4]: 0.88 (inactive)
normalised cell number [4, 13]: 1.12
normalised cell number [4, 14]: 0.98
fold change [5, 15]: 0.958 (inactive) and 1.11 (inactive)
fold change [5, 16]: 2.51 and 0.757
cell count [5, 17]: 9240 and 6110
cell count [5, 18]: 9640 and 5490
outcome [6]: inactive
luciferase signal [7]: 96 AU (inactive)
z-score [8]: -0.855 (inactive)

O=C(O)c1ccccc1
parasite load remaining [10]: 29.9% (inactive)
viability [10]: 83.9%
red/green cell ratio (normalised) [4]: 1.1 (inactive)
normalised cell number [4, 13]: 1.23
normalised cell number [4, 14]: 1.35
fold change [5, 15]: 0.957 (inactive) and 0.932 (inactive)
fold change [5, 16]: 0.544 and 1.69
cell count [5, 17]: 8250 and 11300
cell count [5, 18]: 8620 and 12100
z-score [9, 19]: -0.248 (inactive)
z-score [9, 20]: -0.209
remaining NAD [11]: 10 nM (inactive)
luciferase signal [7]: 36 AU (inactive)

CC1=CC(=O)NS(=O)(=O)O1
red/green cell ratio (normalised) [4]: 1.16 (inactive)
normalised cell number [4, 13]: 0.89
normalised cell number [4, 14]: 1.03
fold change [5, 15]: 0.852 (inactive) and 0.934 (inactive)
fold change [5, 16]: 0.799 and 0.672
cell count [5, 17]: 7390 and 8400
cell count [5, 18]: 8680 and 8990
z-score [9, 19]: -0.393 (inactive)
z-score [9, 20]: -0.0842
remaining NAD [11]: 10 nM (inactive)

O=C(O)c1ccccc1Nc1ccccc1
period change [1]: -0.04 h (inactive)
inhibition [2]: 0% (inactive)
fluorescence ratio (interference) [3]: 0.9 (inactive)
red/green cell ratio (normalised) [4]: 0.96 (inactive)
normalised cell number [4, 13]: 1.09
normalised cell number [4, 14]: 1.05
fold change [5, 15]: 1.06 (inactive) and 0.981 (inactive)
fold change [5, 16]: 2.67 and 0.812
cell count [5, 17]: 10300 and 5440
cell count [5, 18]: 9720 and 5550
outcome [6]: inactive
luciferase signal [7]: 24 AU (inactive)
z-score [8]: 2.06 (active)

CCC(=O)OCC(=O)[C@@]1(OC(=O)CC)[C@H](C)CC2C3C([C@@H](O)C[C@@]21C)[C@@]1(C)C=CC(=O)C=C1C[C@H]3Cl (stereo not given in full)
red/green cell ratio (normalised) [4]: 1.28 (inactive)
normalised cell number [4, 13]: 0.98
normalised cell number [4, 14]: 1.25
fold change [5, 15]: 0.884 (inactive)
fold change [5, 16]: 0.881
cell count [5, 17]: 5210
cell count [5, 18]: 5890

COC1CC2CCC(C)C(O)(O2)C(=O)C(=O)N2CCCCC2C(=O)OC(C(C)CC2CCC(O)C(OC)C2)CC(=O)C(C)/C=C(\C)C(O)C(OC)C(=O)C(C)CC(C)/C=C/C=C/C=C/1C (stereo not given)
parasite load remaining [10]: 60.9% (inactive)
viability [10]: 98.1%
red/green cell ratio (normalised) [4]: 1.36 (inactive)
normalised cell number [4, 13]: 0.36
normalised cell number [4, 14]: 0.49
fold change [5, 15]: 0.865 (inactive)
fold change [5, 16]: 3.67
cell count [5, 17]: 7720
cell count [5, 18]: 8920

CC(C)Cc1ccc([C@H](C)C(=O)O)cc1
period change [1]: -0.055 h (inactive)
survival [12]: 6.58 (inactive)
parasite load remaining [10]: 89.2% (inactive)
viability [10]: 95.1%
inhibition [2]: -6% (inactive)
fluorescence ratio (interference) [3]: 0.9 (inactive)
red/green cell ratio (normalised) [4]: 0.85 (inactive)
normalised cell number [4, 13]: 0.93
normalised cell number [4, 14]: 0.79
fold change [5, 15]: 1.1 (inactive) and 0.885 (inactive)
fold change [5, 16]: 1.11 and 1.2
cell count [5, 17]: 10400 and 9190
cell count [5, 18]: 9420 and 10400
outcome [6]: inactive
z-score [9, 19]: 0.343 (inactive)
z-score [9, 20]: -0.398
remaining NAD [11]: 26 nM (inactive)
z-score [8]: 0.53 (inactive)

Reference: PubChem BioAssay
